According to PubChem BioAssay AID602388 (National Center for Advancing Translational Sciences (NCATS), 2012):
The list shows a part of the results. Results filed as inconclusive are left out. Active and inactive are the calls of the source. Calls come from the whole dose curve; as a rule, active = well fitted inhibition curve with a large enough effect; inconclusive = small, poorly fitted or top-dose-only effect; inactive = flat fitted curve, though single readings scatter.

Target: Regulator of G-protein signaling 4 (Homo sapiens) (UniProt P49798)
Test: qHTS for Inhibitors of Regulator of G Protein Signaling(RGS) 4: Hit Validation
Details: RGS4 GAP activity, Transcreener GDP fluorescence polarization
Excerpt: G-protein-coupled receptors (GPCRs) are well-established targets for drug discovery and development. Members of the "regulator of G-protein signaling" (RGS)-protein superfamily have recently emerged as critical modulators of specific GPCR signaling pathways. […] Combining specific RGS domain inhibitors with existing GPCR agonists should potentiate cellular responses and could also increase the specificity of action of existing therapeutics. Small molecule modulators of RGS domain activity should also have clinical utility in inhibiting or potentiating the actions of endogenous GPCR agonists. In particular, the diversity of RGS proteins with highly localized and dynamically regulated distributions in the human brain makes this family of proteins attractive targets for pharmacotherapy of central nervous system (CNS) disorders such as Parkinson's disease, schizophrenia, and anxiety. […] This assay was used to screen the NIH Molecular Libraries Small Molecule Repository (MLSMR) in order to identify a small molecule that inhibits RGS4. NIH Chemical Genomics Center [NCGC] NIH Molecular Libraries Probe Centers Network [MLPCN] MLPCN Grant: DA030555 Assay Submitter (PI): David Siderovski, University of North Carolina Chapel Hill (School of Medicine)
Two microliters of 500nM (2x working concentration) is dispensed into black medium-binding solid-bottom Kalypsys plates. Then with the Kalypsys pintool 23nl of control and compounds are transferred; the control compound is […] CCG-4986 (working concentration). […] An initial fluorescent polarization read (620 nm/688 nm) is performed on the Envision before the plate is incubated for 90 minutes at 30 deg C at a relative humidity of 80%. The plate is once more centrifuged at 1000 RPM for 15 seconds and another Envision fluorescent polarization (620 nm/688 nm) read is carried out.

Chain of Regulator of G-protein signaling 4 (Homo sapiens) (P49798 whole entry, looked up): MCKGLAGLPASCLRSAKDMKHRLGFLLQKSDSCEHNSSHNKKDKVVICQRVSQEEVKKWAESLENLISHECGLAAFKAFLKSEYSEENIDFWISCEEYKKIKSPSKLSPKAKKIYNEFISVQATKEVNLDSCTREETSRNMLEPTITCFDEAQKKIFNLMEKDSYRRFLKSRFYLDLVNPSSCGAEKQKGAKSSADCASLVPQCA

Potency, active:
Cc1ccc(-c2nc3ccccn3c2Nc2c(C)cccc2C)o1 10.6 µM, O=C(Nc1nc(-c2ccncc2)cs1)C1COc2ccccc2O1 (stereo not drawn) 5.32 µM, Cc1ccc(-n2nc(-c3ccco3)cc2C(=O)NCc2cccnc2)cc1 6.7 µM
